# High-throughput results as filed in PubChem.
# The list is not random: actives were taken first. Their share in the collection is about 0.93%.
# CtBP-E1A inh – inhibitors of CtBP/E1A interaction; activity change, % (concentration not given with the values); 340,000 compounds, 0.49% hits; AlphaScreen GST-E1A/His-CtBP binding, 1536-well; stronger effect = lower value
#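 Homogeneous bead-based format: GST-tagged E1A captured on glutathione donor beads, His-tagged CtBP on nickel acceptor beads; compounds precede bead addition by 2 h at 37 °C.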
# MBNL1 CUG block – blocks human MBNL1 binding to CUG repeat RNA; AID 2675; 280,000 compounds, 0.036% hits; Potency, µM (titrated, usually from 57.5 µM), most hits filed as inhibitors; TR-FRET MBNL1-His/biotin-(CUG)12 binding, 665/545 ratio; active = well fitted inhibition curve with a large enough effect in the signal ratio, with a control signal flat, not every such curve was filed as active; inconclusive = small, poorly fitted or top-dose-only effect, or effect the other way, or a change in a side signal; inactive = no such curve, though single readings can be large or run the other way; the % refers to the signal ratio
#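 Ratiometric TR-FRET (665 over 545 nm, excitation 340 nm) tracks disruption of MBNL1-His/biotin-(CUG)12 complex after 60 min at room temperature, with compounds at 92 nM to 58 uM final.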
# PKM2 act – increases activity of human pyruvate kinase M2 | Potency, µM (titrated, usually from 57.5 µM), most hits filed as activators | AID 1631 | purified PKM2, Kinase-Glo ATP luminescence, activation; response scale: 0% is enzyme alone, no compound | 260,000 compounds, 0.34% hits | P14618; active = well fitted activation curve with a large enough effect; inconclusive = small, poorly fitted or top-dose-only effect; inactive = no such curve, though single readings can be large or run the other way; also: nearly all actives have a fitted effect of over 55% in size
# Target sequence (P14618 whole entry, looked up): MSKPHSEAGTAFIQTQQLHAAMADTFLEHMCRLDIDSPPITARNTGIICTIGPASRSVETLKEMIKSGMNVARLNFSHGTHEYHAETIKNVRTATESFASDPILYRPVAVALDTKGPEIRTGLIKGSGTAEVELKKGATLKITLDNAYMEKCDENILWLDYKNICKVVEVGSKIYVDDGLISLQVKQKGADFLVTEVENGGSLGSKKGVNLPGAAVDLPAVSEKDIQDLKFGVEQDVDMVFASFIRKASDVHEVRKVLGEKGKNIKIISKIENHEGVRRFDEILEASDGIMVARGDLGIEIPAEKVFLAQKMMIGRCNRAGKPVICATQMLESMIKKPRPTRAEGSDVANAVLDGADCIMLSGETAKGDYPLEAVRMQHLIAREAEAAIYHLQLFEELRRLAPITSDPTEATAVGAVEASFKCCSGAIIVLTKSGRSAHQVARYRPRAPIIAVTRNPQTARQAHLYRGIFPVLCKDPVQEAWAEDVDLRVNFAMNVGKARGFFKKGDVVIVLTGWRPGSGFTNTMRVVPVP
#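 Kinase-Glo luminescence reports ATP generated from ADP (0.1 mM) and PEP (0.5 mM) by purified hPK-M2 after 1 h at room temperature, pH 7.2 imidazole buffer; intermediate enzyme activity allows detecting inhibitors and activators.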
# Six1-Eya2 inh – Six1/Eya2 interaction inhibition; Q15475+O00167; AlphaScreen GST-Six1/His-Eya2 binding, biochemical; stronger effect = lower value; activity change, % (no concentration beside the values); 360,000 compounds, 0.56% hits; AID 651725
#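 Homogeneous AlphaScreen proximity assay pairing GST-Six1 with His-tagged Eya2 (added as 5X mix: 250 nM and 500 nM) in 50 mM Tris pH 8.0, 300 mM NaCl, 1 mM TCEP. Glutathione donor and nickel acceptor beads; 1 h, 37 °C, dark.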
# Hits are given with their value; n = inactive; u = inconclusive; x = not tested or not shown; [ ] = another dose, or the depositor's remark. Rule as the data show it, unless noted: active = activity change below about -65%; inconclusive = mostly about -30% to -63%; inactive = weaker than that.
SMILES,CtBP-E1A inh,MBNL1 CUG block,PKM2 act,Six1-Eya2 inh
CCOC(=O)c1sc(NC(=O)CNCc2ccccn2)c(C(=O)OCC)c1C,-71,n,n,u
c1ccc(-c2csc(Nc3ccccn3)n2)cc1,n,n,n,n
O=C(COC(=O)/C=C/c1cccc(Br)c1)Nc1cccc(S(=O)(=O)NC2=NCCC2)c1,x,x,x,n
Cc1ccc(S(=O)(=O)Nc2cccc3ncccc23)s1,-81,n,u,-86
O=[N+]([O-])c1ccc(O)c2ncccc12,-96,u,n,-91
N#C/C(=C\Nc1ccc(Cl)cn1)S(=O)(=O)c1ccccn1,x,x,10µM,n
CC(=O)Nc1sc(N/N=C/c2ccc(O)cc2)nc1-c1ccc(C)cc1,n,n,18µM,n
Cc1ccc(C(=O)N2CCCCC2)cc1NC1=C(Cl)C(=O)N(Cc2ccccc2)C1=O,x,x,x,n
COc1ccccc1CNC(=O)CSc1ccc(-c2cccs2)nn1,n,n,n,n
CC1OC(CCc2cccc(Cl)c2)Cc2[nH]c(=S)[nH]c(=O)c21 (configuration not stated),n,x,x,n
CCCCn1nnnc1C(c1ccccc1)N1CCCN(Cc2ccc(F)cc2)CC1 (configuration not stated),n,x,x,n
N#Cc1c(N)n(CCNC(=O)c2ccccc2)c2nc3ccccc3nc12,u,n[11.5 µM],18µM,u
O=C(N/N=C\c1c(O)ccc2ccccc12)c1ccc(O)cc1,u,n,n,-65.0
CN(C)c1ccc(/C=C/C=C2/SC(=S)N(c3ccccc3)C2=O)cc1,-66,u,n,-69
CCCCN(C)c1c(C)nc2ccc(C(=O)N(C)Cc3ccco3)cn12,n,x,x,n
Nc1nc(-c2ccccc2)cn1N,n,n,28µM,n
CC(=O)Nc1cccc(-c2ccnc3c2CC(C(=O)NCCC(F)(F)F)O3)c1 (configuration not stated),n,x,x,n
COCCNC(=O)CCC(=O)NNc1nc2ccccc2c2nc(-c3ccccc3)nn12,n,n,n,-67
COc1ccc(N=Nc2ccc(O)c3ncccc23)cc1,x,n,n,-86.1
COc1ccc(CNC(=O)N2CCN(S(=O)(=O)c3ccccc3F)CC2)cc1,n,n,x,n
O=C(N/N=C/c1ccccc1O)C1SCCCS1,-95,n,n,-92
Oc1ccccc1C=NNC(=S)NN=Cc1ccccc1O,-95,x,x,-81
O=C(NCc1ccccn1)C1CCN(S(=O)(=O)c2cccs2)CC1,n,n,u,n
Cc1nc(C)c(-c2csc(Nc3cccc(O)c3)n2)s1,n,n,n,n
CC(=O)/C(=N/Nc1ccc([N+](=O)[O-])cc1)N1CCCc2ccccc21,n,n,n,n
SMILES,CtBP-E1A inh,MBNL1 CUG block,PKM2 act,Six1-Eya2 inh
O=C(CSc1nnnn1-c1ccc(O)cc1)Nc1cccc(S(=O)(=O)N2CCCC2)c1,n,n,n,n
O=C(Nc1ccccn1)C(c1ccccc1)c1ccccc1,n,x,x,n
N#C/C(=C\c1coc2ccc(O)cc2c1=O)C(=O)Nc1nc2ccccc2s1,-87,n,n,-75
COc1ccc(-c2noc(CN(C)CCC3CCCCO3)n2)cc1 (configuration not stated),n,n,n,n
Cc1nn2c(-c3ccc(S(=O)(=O)N4CCN(CCO)CC4)o3)nnc2c2ccccc12,-75,n,x,u
O=C(CSc1nnc(CNC(=O)c2ccc(F)cc2)o1)NCc1ccccc1,n,n,n,n
CSc1ccc(Cn2c(C)c(C(=O)NCc3ccco3)sc2=O)cc1,n,x,x,n
O=C1NC[C@H](Cc2ccccc2)N(C[C@@H]2CCCN2C[C@H](Cc2ccc(O)cc2)N2C[C@H](Cc3ccccc3)N(CCc3ccccc3)C(=O)C2=O)C1=O,n,x,x,n
COc1ccc([C@]23Cc4ccccc4C(O2)C2=C(O3)C(=O)c3ccccc3C2=O)cc1,x,n[11.5 µM],n[11.5 µM],x
CCOC(=O)C1=CCN(S(=O)(=O)c2ccc(C)cc2)C1c1cccc(C)c1 (configuration not stated),n,x,x,n
CC(=O)Nc1sc(N/N=C/c2ccccc2)nc1-c1ccc(C)cc1,n,n,u,n
O=[N+]([O-])c1cc(S(=O)(=O)N2CCCC2)ccc1NCCc1ccccc1,n,x,3.2µM,n
COc1ccc(NC(=O)C2Cc3c(-c4cccc(F)c4)ccnc3O2)cn1 (configuration not stated),n,x,x,n
COc1cc(OC)cc(C(=O)Nc2cccc3cccnc23)c1,n,n,n,n
